Experimental data from PubChem BioAssay (NCI).
This is part of a sample that, as a whole, favours compounds with a hit. Of some 79,000 tested, about 15% had one in any assay. Calls of active or inactive are those of the source. Cut-off read from the data, not from the text of the source: active = growth inhibition above about 70%; inactive = the rest.

Key:
[1] = NCI Yeast Anticancer Drug Screen. Data for the rad52 strain (AID 147);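 note: 0% = growth of vehicle-treated control cultures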; conditions: S. cerevisiae rad52 mutant growth inhibition, hits give high values
In short: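 Vehicle-treated cultures served as the reference for growth inhibition of compound-exposed yeast bearing a DNA repair mutation.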

[2] = NCI Yeast Anticancer Drug Screen. Data for the wt1 strain (AID 149);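 note: 0% = growth of vehicle-treated wt1 cultures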; conditions: S. cerevisiae wt1 strain (SPY 50644) growth inhibition, hits give high values
In short: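 The wt1 strain was treated with compounds, and growth was compared with vehicle-treated cultures to give inhibition.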

[3] = NCI Yeast Anticancer Drug Screen. Data for the rad50EPP+ strain (AID 151);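 note: 0% = growth of vehicle-treated control cultures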; conditions: S. cerevisiae rad50 mutant strain, hits give high values
In short: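 In this screen, rad50EPP+ yeast were exposed to compounds. Growth inhibition was scored against vehicle-treated controls.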

[4] = NCI Yeast Anticancer Drug Screen. Data for the mgt1 strain (AID 153); conditions: S. cerevisiae mgt1 mutant growth inhibition, hits give high values
In short: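 mgt1 strain exposed; growth vs vehicle control recorded as inhibition.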

[5] = NCI Yeast Anticancer Drug Screen. Data for the rad50 strain (AID 155);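 note: 0% = growth of vehicle-only cultures of the same strain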; conditions: S. cerevisiae rad50 strain growth inhibition, hits give high values
In short: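 Cells are treated with compound, grown, and their growth is then scored against vehicle-only cultures of the same repair-deficient yeast strain.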

[6] = NCI Yeast Anticancer Drug Screen. Data for the mec2-1 strain (AID 157); conditions: S. cerevisiae mec2-1 strain, hits give high values
In short: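 Vehicle-treated cultures served as reference for growth inhibition of compound-exposed mec2-1 yeast.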

[7] = NCI Yeast Anticancer Drug Screen. Data for the rad14 strain (AID 159);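 note: 0% = growth of vehicle-treated control cultures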; conditions: S. cerevisiae rad14 strain growth inhibition, hits give high values
In short: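 Readout: yeast growth inhibition, referenced to vehicle-only cultures. Strain bears a defined alteration in DNA damage repair.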

[8] = NCI Yeast Anticancer Drug Screen. Data for the sgs1 mgt1 strain (AID 161);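 note: 0% = growth of cultures given vehicle only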; conditions: S. cerevisiae sgs1 mgt1 strain, hits give high values
In short: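 Read-out: growth inhibition vs vehicle controls. Cells: mutant yeast strain deficient in DNA damage repair.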

[9] = NCI Yeast Anticancer Drug Screen. Data for the CLN2oe strain (AID 163);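 note: 0% = growth of vehicle-only control cultures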; conditions: S. cerevisiae CLN2oe strain, hits give high values
In short: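 Inhibition relative to vehicle-treated yeast is reported. Cells: strain with genetic alteration in cell-cycle control, grown with compound.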

[10] = NCI Yeast Anticancer Drug Screen. Data for the cln2 rad14 strain (AID 165);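 note: 0% = growth equal to vehicle treated cultures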; conditions: S. cerevisiae cln2 rad14 strain, hits give high values
In short: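 Each compound was tested on cln2 rad14 yeast. Inhibition of growth was calculated against vehicle-exposed controls.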

[11] = NCI Yeast Anticancer Drug Screen. Data for the bub3 strain (AID 167); conditions: S. cerevisiae bub3 mutant strain, hits give high values
In short: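 Part of a panel of yeast mutants defective in DNA damage repair or cell cycle regulation. Each strain is grown with compound, and inhibition is calculated relative to solvent-treated cultures.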

[12] = NCI Yeast Anticancer Drug Screen. Data for the wt2 strain (AID 169);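 note: 0% = growth of vehicle-treated yeast cultures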; conditions: S. cerevisiae wt2 strain growth inhibition, hits give high values
In short: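 Inhibition of yeast growth was determined after compound treatment, normalised to controls receiving only vehicle.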

[13] = NCI Yeast Anticancer Drug Screen. Data for the mlh1 strain (AID 171);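 note: 0% = growth of vehicle-treated control cultures of the same strain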; conditions: S. cerevisiae mlh1 strain growth inhibition, hits give high values
In short: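 Vehicle-normalised growth inhibition of a repair- or checkpoint-altered yeast strain following compound treatment.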

[14] = NCI Yeast Anticancer Drug Screen. Data for the sgs1 strain (AID 173);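 note: 0% = growth of vehicle-only control cultures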; conditions: S. cerevisiae sgs1 mutant, hits give high values
In short: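 Screen format: yeast with repair or checkpoint alterations, compound exposure, growth read relative to vehicle.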

[15] = NCI Yeast Anticancer Drug Screen. Data for the mlh1 rad18 strain (AID 175); conditions: S. cerevisiae mlh1 rad18 strain growth inhibition, hits give high values
In short: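 Vehicle-treated cultures served as the reference for growth inhibition in a yeast strain carrying DNA damage repair alterations exposed to each compound.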

[16] = NCI Yeast Anticancer Drug Screen. Data for the rad18 strain (AID 177); conditions: S. cerevisiae rad18 mutant growth inhibition, hits give high values
In short: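 Test articles were incubated with altered yeast defective in DNA damage repair. Results are given as inhibition of growth versus vehicle.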

[17] = at 5.0 µM (retest, dose inferred, filed as 0.5)
[18] = at 50.0 µM (retest, dose inferred, filed as 5.0)

Measured: growth inhibition

S=C1N(c2ccc(Cl)cc2)C2=C(N=Nc3ccccc3)C(=Nc3ccccc3S2)N1c1ccccn1
inactive: [1]; at 1.2 µM 8% | [1]; at 3.7 µM 16% | [1]; at 11.0 µM 51% | [2]; at 1.2 µM -3% | [2]; at 3.7 µM -3% | [2]; at 11.0 µM 3% | [2]; at 33.0 µM 29% | [3]; at 1.2 µM -11% | [3]; at 3.7 µM 3% | [3]; at 11.0 µM 61% | [4]; at 1.2 µM 13% | [4]; at 3.7 µM 15% | [4]; at 11.0 µM 66% | [5]; at 1.2 µM 6% | [5]; at 3.7 µM 12% | [5]; [17] 41% | [5]; at 11.0 µM 42% | [6]; at 1.2 µM 20% | [6]; at 3.7 µM 23% | [6]; [17] 3% | [6]; at 11.0 µM 62% | [7]; at 1.2 µM 14% | [7]; at 3.7 µM 19% | [7]; at 11.0 µM 40% | [8]; [17] 54% | [9]; at 1.2 µM -3% | [9]; at 3.7 µM -7% | [9]; at 11.0 µM 3% | [9]; at 33.0 µM 24% | [9]; at 100.0 µM 69% | [10]; [17] 13% | [11]; at 1.2 µM 22% | [11]; at 3.7 µM 22% | [11]; [17] 53% | [11]; at 11.0 µM 41% | [12]; at 1.2 µM -1% | [12]; at 3.7 µM -1% | [12]; at 11.0 µM 4% | [12]; at 33.0 µM 23% | [12]; at 100.0 µM 50% | [13]; at 1.2 µM 9% | [13]; at 3.7 µM 12% | [13]; at 11.0 µM 29% | [14]; at 1.2 µM 9% | [14]; at 3.7 µM 19% | [14]; at 11.0 µM 52% | [15]; [17] 32% | [16]; at 1.2 µM 9% | [16]; at 3.7 µM 16% | [16]; at 11.0 µM 44%
active: [1]; at 33.0 µM 98% | [1]; at 100.0 µM 99% | [2]; at 100.0 µM 85% | [3]; at 33.0 µM 94% | [3]; at 100.0 µM 97% | [4]; at 33.0 µM 99% | [4]; at 100.0 µM 99% | [5]; at 33.0 µM 95% | [5]; [18] 99% | [5]; at 50.0 µM 98.5% | [5]; at 100.0 µM 99% | [6]; at 33.0 µM 99% | [6]; [18] 100% | [6]; at 50.0 µM 98.5% | [6]; at 100.0 µM 99% | [7]; at 33.0 µM 90% | [7]; at 100.0 µM 99% | [8]; [18] 99% | [8]; at 50.0 µM 99% | [10]; [18] 99% | [10]; at 50.0 µM 98.5% | [11]; at 33.0 µM 84% | [11]; [18] 99% | [11]; at 50.0 µM 98.3% | [11]; at 100.0 µM 98% | [13]; at 33.0 µM 94% | [13]; at 100.0 µM 99% | [14]; at 33.0 µM 98% | [14]; at 100.0 µM 99% | [15]; [18] 99% | [15]; at 50.0 µM 99% | [16]; at 33.0 µM 94% | [16]; at 100.0 µM 99%

COc1ccc2cc(C(C)C(=O)N3CCOC3=O)ccc2c1 (stereo not drawn)
inactive: [1]; at 1.2 µM -9% | [1]; at 3.7 µM -16% | [1]; at 11.0 µM -7% | [1]; at 33.0 µM -8% | [1]; at 100.0 µM 12% | [2]; at 1.2 µM -34% | [2]; at 3.7 µM -34% | [2]; at 11.0 µM -29% | [2]; at 33.0 µM -31% | [2]; at 100.0 µM -22% | [3]; at 1.2 µM 5% | [3]; at 3.7 µM 5% | [3]; at 11.0 µM 7% | [3]; at 33.0 µM 9% | [3]; at 100.0 µM 22% | [4]; at 1.2 µM 5% | [4]; at 3.7 µM 6% | [4]; at 11.0 µM 7% | [4]; at 33.0 µM 21% | [4]; at 100.0 µM 45% | [5]; at 1.2 µM 21% | [5]; at 3.7 µM 24% | [5]; [17] -14% | [5]; at 11.0 µM 15% | [5]; at 33.0 µM 23% | [5]; [18] 27% | [5]; at 50.0 µM 60.6% | [5]; at 100.0 µM 50% | [6]; at 1.2 µM -21% | [6]; at 3.7 µM -28% | [6]; [17] -11% | [6]; at 11.0 µM -27% | [6]; at 33.0 µM -19% | [6]; [18] 9% | [6]; at 50.0 µM 23.9% | [6]; at 100.0 µM 11% | [7]; at 1.2 µM -18% | [7]; at 3.7 µM -20% | [7]; at 11.0 µM -22% | [7]; at 33.0 µM -17% | [7]; at 100.0 µM 50% | [8]; [17] 7% | [8]; [18] 37% | [8]; at 50.0 µM 57.1% | [9]; at 1.2 µM 11% | [9]; at 3.7 µM 5% | [9]; at 11.0 µM -3% | [9]; at 33.0 µM -6% | [9]; at 100.0 µM 11% | [10]; [17] 16% | [10]; [18] 17% | [10]; at 50.0 µM 24.7% | [11]; at 1.2 µM 29% | [11]; at 3.7 µM 25% | [11]; [17] -15% | [11]; at 11.0 µM 24% | [11]; at 33.0 µM 21% | [11]; at 50.0 µM 29.2% | [11]; at 100.0 µM 40%
active: [11]; [18] 75%
